Assay outcomes: PubChem BioAssay, The Scripps Research Institute Molecular Screening Center
DAX1 StAR inh: DAX1 (NR0B1) inhibition, primary screen | actives 1.1% (n = 370,000) | inhibition, % at 6.8 µM | AID 652010 | HEK293T StAR-luciferase reporter, SF-1/DAX-1 repression relief;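 active = inhibition above the mean over all tested compounds plus 3 SD, cut at about 3.6% in these data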;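 also: 0% = DAX-1 cells with DMSO and 100% = cells lacking DAX-1 with DMSO; higher inhibition means more luminescence from relief of DAX-1 repression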
SMARCA2 activ: increases SMARCA2 function in MMTV reporter cells; MG213 cells, MMTV-luciferase reporter, dexamethasone, overnight; activation, % at 9.1 µM; actives 1% (n = 370,000); AID 652017; in the data active = activation above about 7.8%;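 also: 0% = vehicle wells and 100% = reference activator wells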
hcDAF-12 act: activators of H. contortus DAF-12 nuclear receptor; HEK293 hcDAF-12 lit1-tk-luc reporter, luminescence; 0% DMSO, 100% Δ7-dafachronic acid; activation, % at 6.8 µM; actives 1.4% (n = 370,000); AID 652067;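 active = activation above the mean of all tested compounds plus 3 SD, cut at about 5.5% in these data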;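 also: 100% = response to 3 µM Δ7-dafachronic acid high control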
ssDAF-12 act: activators of S. stercoralis DAF-12 nuclear receptor; actives 1% (n = 370,000); HEK293 ssDAF-12/GRIP1 lit1-tk-luc reporter, luminescence; % of 3 µM dafachronic acid response; activation, % at 6.8 µM;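 active = activation above the mean over all tested compounds plus 3 SD, cut at about 0.9% in these data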;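 also: 0% = DMSO-only wells and 100% = 3 µM delta7-dafachronic acid wells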
hgDAF-12 ag: activates the H. glycines DAF-12 receptor ligand-binding domain; HEK293 GAL4-hgDAF12 UAS-luciferase reporter, agonist luminescence; normalized to butyrate control; activation, % at 6.8 µM; actives 1.8% (n = 370,000); AID 687014;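 active = activation above a cutoff set at the mean of all screened compounds plus 3 SD, cut at about 10% in these data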;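 also: 0% = DMSO wells and 100% = sodium butyrate wells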
hgDAF12 ag: confirmation of H. glycines DAF-12 agonists. activation, % at 6.8 µM. shares compounds with hgDAF-12 ag. actives 80% (n = 3,300). HEK293 GAL4-hgDAF12 luciferase reporter, agonist mode; percent of butyrate response;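 active = mean activation over triplicate wells above the hit cutoff derived from the earlier primary screen, cut at about 11% in these data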;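 also: 0% = DMSO low control and 100% = 2 mM sodium butyrate high control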
LXRb DAF12 ctr: counter-screen for DAF-12 agonists: agonists of human LXR-beta. shares compounds with hgDAF-12 ag. HEK293 Gal4-LXR luciferase reporter, 24 h. activation, % at 6.8 µM. 3,300 tested, under 10 active;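 active = mean activation of the triplicate above a set limit carried over from the primary screen, none filed active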
Target sequence (P55055 whole entry, looked up, the tested form may be a part): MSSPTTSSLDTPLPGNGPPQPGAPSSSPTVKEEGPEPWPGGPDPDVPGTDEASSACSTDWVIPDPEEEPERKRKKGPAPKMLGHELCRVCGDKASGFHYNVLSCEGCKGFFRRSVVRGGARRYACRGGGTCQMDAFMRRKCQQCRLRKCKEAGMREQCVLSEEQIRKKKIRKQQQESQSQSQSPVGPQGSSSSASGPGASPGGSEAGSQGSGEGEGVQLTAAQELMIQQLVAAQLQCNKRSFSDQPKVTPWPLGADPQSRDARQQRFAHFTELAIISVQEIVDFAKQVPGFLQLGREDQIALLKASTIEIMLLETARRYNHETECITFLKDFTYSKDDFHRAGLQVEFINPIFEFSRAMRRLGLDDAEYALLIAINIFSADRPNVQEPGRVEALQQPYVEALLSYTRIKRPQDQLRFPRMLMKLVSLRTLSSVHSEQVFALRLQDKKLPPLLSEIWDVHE
The depositor's hits bear a star; / = no result given. Sampled rows, rich in hits. Any-hit rate of the full collection: about 4.2%.

SMILES | DAX1 StAR inh | SMARCA2 activ | hcDAF-12 act | ssDAF-12 act | hgDAF-12 ag | hgDAF12 ag | LXRb DAF12 ctr
O=C(/C=C/c1ccc([N+](=O)[O-])cc1)NCc1ccccn1 | -0.9 | 1.1 | -1.4 | -1.1 | 3.6 | / | /
CCOC(=O)N1CCN(C(=O)C[C@H]2C[C@@]3(C(=O)OC)C(=C[C@H](C4CCCC4)O[C@@H]3C)N(CCc3ccc(OC)c(OC)c3)C2=O)CC1 | -2.2 | -4.6 | -2.8 | -1.5 | -3.5 | / | /
COC(=O)[C@]12C[C@H](CC(=O)N3CCN(C(=O)C4CC4)CC3)C(=O)N(Cc3ccco3)C1=C[C@H](C(C)(C)C)O[C@@H]2C | 0.8 | -2.4 | -1.9 | -0.9 | -3.3 | / | /
O=C(N/N=C/c1ccccc1)c1[nH]ncc1Br | 1.9 | 4.0 | 1.5 | -0.3 | 15.2* | 13.6* | 0.3
COc1ccccc1/C=C/c1nc(C#N)c(N(C)C)o1 | 0.7 | 4.4 | 5.8* | 0.2 | 15.2* | 14.3* | 0.6
C[C@H]1[C@H](NC(=O)c2ccc(C(F)(F)F)cc2)CC[C@@]23CCCN2C(=O)CCC[C@@H]13 | / | / | -1.1 | -1.7 | 1.6 | / | /
Cc1nonc1C1CCCN1C(=O)c1cc(COc2ccc(F)cc2F)on1 (stereo unspecified) | 3.2 | 4.9 | 2.7 | 0.0 | 14.6* | 11.5* | 0.7
C/C(N)=C(/C#N)C(=O)CSc1nnc(-c2ccccc2Br)o1 | 3.8* | 1.6 | 3.0 | 0.2 | 14.4* | 17.1* | 1.1
O=C1c2ccccc2CN1CCSC(=S)N1CCOCC1 | 3.3 | 3.2 | 4.3 | -0.2 | 15.8* | 16.0* | 0.6
Cc1cccc(NC(=O)CSc2nc(=O)n3ccccc3n2)c1C | -1.3 | -1.7 | 1.0 | -0.9 | -0.4 | / | /
CCc1ccc2c(c1)[C@H]1OCC[C@H]1[C@@H](c1cccs1)N2 | -2.4 | -3.3 | 3.7 | -0.2 | 14.4* | 11.3* | 0.3
Cc1ccc(C(=O)c2coc3ccc(O)cc23)cc1 | 3.6 | 5.9 | 4.8 | 1.1* | 17.6* | 22.4* | 1.0
CC(=O)Nc1sc2c(c1C#N)CCCC2 | -0.7 | -1.6 | -2.5 | -1.2 | 1.0 | / | /
COC(=O)c1cc2c(c3c4cc(F)ccc4n(S(=O)(=O)c4ccccc4)c13)C(=O)N(Cc1ccc(C(F)(F)F)cc1)C2 | -0.8 | -2.3 | 0.6 | -0.5 | -2.4 | / | /
CCOc1ccc(-n2c(COc3ccc(C)cc3)nnc2SCC(=O)c2ccc3ccccc3c2)cc1 | -0.7 | 1.0 | -2.4 | -1.6 | -1.7 | / | /
CCn1c(C)csc1=NC(=O)c1ccccc1 | 0.7 | 2.7 | 1.0 | -0.8 | 2.2 | / | /
CSc1ccc(/C=N/NC(=O)c2cccs2)cc1 | 2.5 | 3.8 | 6.3* | 0.4 | 16.0* | 17.9* | 0.9
CCOC(=O)[C@]12CCCC=C1N(Cc1ccc3c(c1)OCO3)C(=O)[C@H](CC(=O)NCC1CCCCC1)C2 | 0.4 | -3.3 | 1.0 | 0.1 | 3.1 | / | /
Fc1ccc2cnc(-c3ccsc3)cc2c1 | 3.4 | 6.5 | 3.4 | -0.1 | 14.0* | 7.2 | 0.3
COc1cccc(-c2cc(NC=O)c3ncc(-c4cccc(C(=O)N(C)C)c4)n3c2)c1 | -1.0 | -3.0 | -3.4 | -1.6 | -3.6 | / | /
CCC1(c2ccc(F)cc2)NC(=O)N(CC(=O)Nc2ccc(-c3nc4ccc(C)cc4s3)cc2)C1=O (stereo unspecified) | 3.8* | 0.1 | 4.6 | 0.6 | 19.8* | 15.9* | 0.9
Cc1sc(NC(=O)C2C3CCC(O3)C2C(=O)O)nc1-c1ccc(CC(C)C)cc1 (stereo unspecified) | 1.9 | 1.1 | 4.6 | -0.3 | 17.6* | 10.2 | 0.2
Cc1cc(NCCCN2CCOCC2)n2nc(C)c(-c3ccccc3)c2n1 | -0.4 | -1.9 | -1.3 | -1.4 | 0.2 | / | /
O=[N+]([O-])c1cccc(NC(=S)N2CCCC2)c1 | -0.7 | -1.0 | 0.4 | -0.9 | -0.4 | / | /
CCC(=O)c1ccc(OCc2ccc(C(=O)OC)cc2)cc1 | 3.2 | 2.8 | 5.1 | 0.5 | 15.7* | 15.5* | 0.6
O=C(NC1CC1)c1ccc(-c2cnc3cccnn23)cc1 | 4.4* | 1.6 | 0.8 | -1.0 | 14.2* | 8.8 | 0.2
Cc1ccc2c(Cl)c(C(=O)Nc3cccnc3)sc2c1 | 2.8 | 1.1 | 2.5 | -0.8 | 20.1* | 18.0* | 0.8
O=c1[nH]c2ccccc2nc1/C=C/c1ccc(F)cc1 | 2.1 | 3.0 | 3.6 | -0.8 | 16.2* | 10.6* | 0.5
